Compound activity: PubChem, National Center for Advancing Translational Sciences (NCATS)
Sm TGR inh: inhibitors of Schistosoma mansoni thioredoxin glutathione reductase. Q962Y6. purified TGR, DTNB reduction, TNB absorbance 405 nm. Potency, µM (titrated, usually from 114 µM), for the others: top-dose activity change, negative = inhibition, actives largely listed as inhibitors. actives 3% (n = 360,000); further: nearly all actives have a fitted effect of over 60% in size
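TGR 20 nM + NADPH 100 uM (dispensed conc.), cpd preinc 15 min RT; start with NADPH (500 uM addition) then DTNB (15 mM addition). Kinetic TNB absorbance, 405 nm filter. Four-parameter Hill fit across titration.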
AmpC no deterg: blocks E. coli AmpC beta-lactamase in detergent-free assay. P00811. actives 0.52% (n = 330,000). Potency, µM (doses to about 57.1 µM), without a hit: at the highest dose activity change, negative = inhibition, hits mostly inhibitors. AmpC nitrocefin hydrolysis, absorbance 480 nm, 0.0001% Triton. AID 485341;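 further: plate controls were no compound for no effect and no enzyme for full effect; nearly all actives have a fitted effect of over 20% in size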
Target sequence (P00811 whole entry, looked up): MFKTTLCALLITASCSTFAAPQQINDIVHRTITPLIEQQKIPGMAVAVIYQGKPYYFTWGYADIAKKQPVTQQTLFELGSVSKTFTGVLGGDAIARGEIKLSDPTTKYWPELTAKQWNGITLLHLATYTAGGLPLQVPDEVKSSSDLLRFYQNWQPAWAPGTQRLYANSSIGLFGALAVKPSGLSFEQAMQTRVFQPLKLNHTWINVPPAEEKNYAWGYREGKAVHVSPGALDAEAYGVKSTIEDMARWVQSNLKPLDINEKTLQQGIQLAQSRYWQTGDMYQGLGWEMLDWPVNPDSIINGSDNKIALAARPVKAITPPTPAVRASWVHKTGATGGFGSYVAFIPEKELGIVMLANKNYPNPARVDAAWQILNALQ
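20 mM phosphate pH 7.0 + 0.01% (detergent screen) or 0.0001% Triton X-100; 5.3 nM AmpC reagent; cpd preinc 15 min RT; nitrocefin (800 uM stock) to start; A480 q20 s × 4 min; Activity was normalised to no-enzyme and no-compound control wells.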
Giardia FBPA inh: blocks Giardia fructose-bisphosphate aldolase activity; AID 2451; actives 0.71% (n = 290,000); Potency, µM (top dose mostly 59.6 µM), for inactives: top-dose activity, negative = inhibition, most hits filed as inhibitors; A8B2U2; purified Giardia FBPA; further: nearly all actives have a fitted effect of over 55% in size
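Giardia FBPA (40 nM reagent) was preincubated 10 min at RT with compound (up to 57.5 uM final), then substrate plus GAPDH/TPI/NAD/arsenate coupling system with diaphorase/resazurin was added; resorufin fluorescence (525/598 nm) was read after 20 min.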
AmpC inh detg: AmpC beta-lactamase inhibition with detergent present | AID 485294 | Potency, µM (titrated, usually from 114 µM), inactives show top-dose activity change, negative = inhibition, hits mostly inhibitors | P00811 | AmpC hydrolysis of nitrocefin, absorbance 480 nm, 0.01% Triton | actives 0.041% (n = 370,000);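 further: 0% = no-compound wells and -100% = no-enzyme wells; nearly all actives have a fitted effect of over 25% in size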
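20 mM phosphate pH 7.0 + 0.01% (detergent screen) or 0.0001% Triton X-100; 5.3 nM AmpC reagent; cpd preinc 15 min RT; nitrocefin (800 uM stock) to start; A480 q20 s × 4 min; Activity was normalised to no-enzyme and no-compound control wells.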
An asterisk follows results filed as active; ? = inconclusive; nt = no result shown; [ ] = remark or other dose. Shown are actives, neighbours in structure and some others; about 3.6% of the full set was active somewhere. The call rests on the fitted dose curve; in most records, active means well fitted curve in the direction sought with a large enough effect; inconclusive means small, poorly fitted or top-dose-only effect, or another doubt; inactive means no such curve, though single readings can be large; an effect the other way counts as inactive or inconclusive. Unless noted, on the % scale 0 is the no-effect control and ±100 the full control effect; potency means the concentration at half of the fitted maximal effect.

SMILES | Sm TGR inh | AmpC no deterg | Giardia FBPA inh | AmpC inh detg
O=c1c(Cl)c(Nc2cccc(Cl)c2)cnn1-c1nc2ccccc2s1 | ? | ? | 3% | -8%
COc1ccc(C2(CNC(=O)C(=O)Nc3ccccc3C)CCCC2)cc1OC | -3% | nt | nt | 17%
S=C(N/N=C/c1cccc2ccccc12)Nc1cccc(Cl)c1 | -9% | -45% | 0% | -1%
Cc1ccc(C)c(N(C)C(=O)CCS(=O)(=O)c2cccc3nonc23)c1 | 20µM* | 12% | 0% | -8%
COc1cc(C(=O)NNC(=S)Nc2ccc(S(N)(=O)=O)cc2)cc(OC)c1OC | nt | -21% | 3% | 2%
COc1ccc(CN2CCN(C(C)C(=O)NC(C)c3ccc(F)cc3)CC2)cc1F (stereo not given) | -7% | 92% | -6% | -12%
C=CCc1cc(Cl)ccc1OCCOCCN(C)C | 1% | 21% | ? | -6%
CC(C)c1cc(NC(=O)CCl)on1 | 13µM* | -13%[11.4 µM] | -9% | ?
Cc1sc2nc(-c3cccs3)nc(N3CCCN(C)CC3)c2c1C | 45µM* | 69% | -3% | -10%
O=C(N/N=C/c1cccnc1)c1ccc(O)cc1 | 6% | -18% | 4% | 5%
COc1ccc(N(C(=O)/C=C\C(=O)Nc2ccc(Cl)cc2)C(C(=O)NCc2ccco2)c2ccc(C)cc2)cc1 (stereo not given) | 7.9µM* | nt | nt | -5%
Cc1ccc(S(=O)c2snnc2C)cc1 (stereo not given) | -34% | -15% | 6% | ?
Cc1cc(C(=O)N/N=C2\CC(=O)c3ccccc32)c(C)n1-c1ccc(F)cc1 | 35µM* | -34% | -22% | -2%
COc1ccc(CN2CCCC(CO)(Cc3cccc(Cl)c3)C2)cc1OC (stereo not given) | 4% | 15% | 15% | ?
CCOC(=O)c1c(C)n(OCc2ccccc2)c2ccc3nonc3c12 | -14% | -34% | -10% | -7%
CS(=O)(=O)N(CC(=O)Nc1ccc2c(c1)OCO2)Cc1ccc(Cl)cc1 | -3% | 0.28µM* | 0% | 1%
COc1ccc(NC(=O)CN(C)CC(=O)c2c(C)[nH]c3ccccc23)cc1 | ? | -24% | nt | 0%
CC(C)(C)c1ccc(NNC(=O)C2CCC2)cc1 | 45µM* | -13% | 3% | 6%
Cc1oc(/N=C/c2ccc(O)cc2O)c(C#N)c1C | 50µM* | -22% | -11% | 3%
O=C(CN1C(=O)c2cccnc2Oc2ccc(Cl)cc21)NC1CCCCC1 | -26% | 60% | 8% | -9%
O=C(CN1CCN(c2ncccn2)CC1)NCc1ccc2c(c1)OCO2 | -7% | -19% | 1% | -5%
CC1(C)CC(=O)C2=C(C1)OC(N)=C(C#N)C2c1ccccc1[N+](=O)[O-] (stereo not given) | 22µM* | -24% | ? | 0%
CCCSc1nnc(N2C(=O)C(O)=C(C(=O)c3ccco3)C2c2ccccc2F)s1 (stereo not given) | 7.1µM* | -43% | ? | -5%
O=C(c1coc(=O)c(Br)c1)N1CCCc2ccccc21 | 22µM* | -8% | ? | ?
CC(=O)N1[C@H](Cc2ccccc2)C=C[C@]1(C)C(=O)NCc1ccc(C)o1 | 8.9µM* | 132% | -17% | -6%
SMILES | Sm TGR inh | AmpC no deterg | Giardia FBPA inh | AmpC inh detg
O=C(NC(=S)Nc1cccnc1)c1cccs1 | 10µM* | -9% | ? | -1%
S=C(Nc1ccccc1Cl)Nc1ccc(Cl)cc1Cl | 25µM* | -12% | -7% | 1%
CCOC(=O)C1CCCN(C(=O)c2ccc(CS(=O)(=O)c3ccc(C)cc3)o2)C1 (stereo not given) | 20µM* | 6% | -4% | -13%
Cc1ccc2cc(C(c3nnnn3C3CCCC3)N3CCN(c4ccccc4)CC3)c(=O)[nH]c2c1 (stereo not given) | 13µM* | -9% | -13% | -5%
CN1CCN(C(=O)c2sc(=S)n(-c3ccccc3)c2N)CC1 | -1% | -39% | 5.6µM* | ?
Cc1cccc(CSc2nc3c(c(-c4cccs4)c2C#N)CN(C)CC3)c1 | -29% | 29% | -10% | ?
CCOc1ccc(N2C(=O)CC(NC3CCN(C(=O)c4cccc(Cl)c4)CC3)C2=O)cc1 (stereo not given) | 8% | 152% | nt | 2%
CCOC(=O)N1CCC2(CC1)C(C#N)=C(N)Oc1n[nH]c(CSc3ccc(C)cc3)c12 | -1% | 1% | 5% | 4%
